{
  "source": "PubChem BioAssay (NCATS)",
  "note": "Inconclusive results are not listed. Activity calls are given as the source filed them. The call rests on the fitted dose curve; in most records, active means well fitted curve in the direction sought with a large enough effect; inconclusive means small, poorly fitted or top-dose-only effect, or another doubt; inactive means no such curve, though single readings can be large or run the other way. On the % scale 0 is the no-effect control and ±100 the full control effect; potency means the concentration at half of the fitted maximal effect.",
  "data": [
    {"test": "qHTS for Inhibitors of the vitamin D receptor (VDR): Hit Validation using a Texas Red Assay (AID 602201)", "settings": "VDR coregulator binding, Texas Red fluorescence polarization, agonist-bound VDR ligand-binding domain; series mostly up to 57.1 µM; activity, negative = inhibition: at the top concentration", "text": "The vitamin D receptor (VDR) is a ligand-activated transcription factor and is partially responsible for the regulation of the endocrine system. This includes the transcriptional regulation of genes involved in the production of the parathyroid hormone (PTH) and the regulation of the blood calcium level. High levels of PHT can cause hypercalcemia in the case of primary and tertiary hyperparathyroidism. The VDR-mediated gene regulation, activated by its ligand 1,25-dihydroxyvitamin D3 (1,25-(OH)2D3), is governed by the recruitment of coactivators. Our hypothesis is that small molecules, with the ability to inhibit the interaction between VDR and certain coactivators, are able to selectively modulate VDR-mediated transcription. Our long term objective is the application these VDR-coactivator inhibitors to study the role of VDR-coactivator binding for specific VDR regulated genes. Ultimately, these molecules can be developed into new treatments for hypercalcemic hyperparathyroidism. No small molecule or non-peptide inhibitors are known for the VDR-coactivator interaction.\nIn a collaboration between the University of Wisconsin, Milwaukee and the NIH Chemical Genomics Center (NCGC) a HTS-compatible enzymatic assay was developed. The assay uses fluorescence polarization as its read-out to measure the inhibition between VDR and coregulator peptide SRC2-3 exerted by small molecules. This assay was used to screen the NIH Molecular Libraries Small Molecule Repository (MLSMR). The HTS assay detects polarization at 665 nm emitted by the Alexa Fluor 647 dye. This validation assay detects polarization of the emission from Texas-Red at 615 nm.\nNIH Chemical Genomics Center [NCGC]\nNIH Molecular Libraries Probe Centers Network [MLPCN]\nAssay Submitter (PI): Alexander Arnold, University of Wilwaukee\nFour microliter of either 1.5 uM VDR-LBD, […], and 7 nM Texas Red (all final concentrations) in columns 1, 2, and 5 to 48 or 7 nM Texas Red in columns 3 and 4 are dispensed into black medium-binding solid bottom Greiner plates. Both solutions are kept at 4 deg C and protected from light and dispensed using a Kalypsys dispenser. Then 23nl of compounds and controls are added with Kalypsys pintool. The control is 26.5 mM CBT358 (final concentration of 151 uM) and the compounds' final range in concentration is 457 nM - 114 uM. Plate is centrifuged at 1000 RPM for 15 seconds to remove any residual bubbles. The plate is then incubate at ambient room temperature for 2 hours. It is then read on the Envision for a fluorescent polarization read-out (Ex 595 nm/Em 615 nm)", "values": [
      {"smiles": "CC(C)(C)c1ccc(-n2nc(C#N)c(Cl)cc2=O)cc1", "Potency": "15.8 µM (active)"},
      {"smiles": "Cc1ccc(C(=O)/C=C/c2cc(Br)cc(Br)c2O)o1", "activity, negative = inhibition": "-12.8% (inactive)"},
      {"smiles": "CC1=NOC(=O)/C1=C\\c1ccc(-c2ccc(Br)cc2)o1", "Potency": "3.16 µM (active)"},
      {"smiles": "O=C1ON=C(c2ccccc2)/C1=C/c1ccc(-c2ccccc2[N+](=O)[O-])o1", "Potency": "4.47 µM (active)"},
      {"smiles": "Cc1oc2c(c1C(=O)c1ccccc1)C(=O)C(=O)c1ccccc1-2", "Potency": "3.98 µM (active)"},
      {"smiles": "Cc1[nH]n(-c2ncc(-c3ccccc3)s2)c(=O)c1C(c1ccc(Cl)cc1)C(C#N)C#N", "note": "(stereo not given)", "activity, negative = inhibition": "8.57% (inactive)"},
      {"smiles": "O=[N+]([O-])c1c(Nc2ccccn2)cc(Cl)c2nonc12", "activity, negative = inhibition": "-17.4% (inactive)"},
      {"smiles": "O=C(NC1(O)C(=O)c2ccccc2C1=O)c1c(Cl)cccc1Cl", "Potency": "3.98 µM (active)"},
      {"smiles": "Cc1[nH]n(-c2ncc(-c3ccccc3)s2)c(=O)c1C(c1ccc(Br)cc1)C(C#N)C#N", "note": "(stereo not given)", "activity, negative = inhibition": "24.5% (inactive)"},
      {"smiles": "CCOC(=O)COc1ccc(Br)cc1/C=C/c1[nH]c(=O)[nH]c(=O)c1[N+](=O)[O-]", "activity, negative = inhibition": "21.7% (inactive)"},
      {"smiles": "O=C(O)c1ccc2c(c1)C(=O)N(c1ccc(/C=C/C(=O)c3ccccc3)cc1)C2=O", "activity, negative = inhibition": "4.55% (inactive)"},
      {"smiles": "COc1cc([N+](=O)[O-])ccc1-c1ccc(/C=C2\\C(=O)ON=C2c2ccccc2)o1", "Potency": "3.16 µM (active)"},
      {"smiles": "COc1ccc(S(=O)(=O)Nc2cc(SCC(=O)O)c(O)c3ccccc23)cc1", "Potency": "3.55 µM (active)"},
      {"smiles": "COc1ccc2c(c1)Cc1sc(NC(=O)c3cccc(C)c3)nc1-2", "Potency": "10 µM (active)"},
      {"smiles": "CC1=C(CO)C(=O)OC([C@@H](C)C2CC[C@H]3C4C[C@H]5O[C@]56[C@@H](O)C=CC(=O)[C@]6(C)C4CC[C@]23C)C1", "note": "(stereo not given in full)", "Potency": "11.2 µM (active)"},
      {"smiles": "CC1=NN(c2cccc(C(=O)O)c2)C(=O)/C1=C\\C=C/c1ccccc1", "Potency": "5.62 µM (active)"},
      {"smiles": "Cc1ccc(/C(O)=C2/C(=O)C(=O)OC2c2ccc(Cl)cc2)cc1", "note": "(stereo not given)", "Potency": "7.08 µM (active)"},
      {"smiles": "O=C1C(Cl)=C(NS(=O)(=O)c2ccc([N+](=O)[O-])cc2)C(=O)c2ccccc21", "activity, negative = inhibition": "1.09% (inactive)"},
      {"smiles": "CC1=NOC(=O)/C1=C\\c1ccc(-c2ccccc2Br)o1", "activity, negative = inhibition": "-1.62% (inactive)"},
      {"smiles": "O=S(=O)(Nc1cc2nc3ccccc3nc2n1Cc1ccccc1)c1ccc(Cl)cc1", "activity, negative = inhibition": "-0.582% (inactive)"},
      {"smiles": "O=C(O)c1cc(Nc2cc(Cl)c3nonc3c2[N+](=O)[O-])ccc1O", "activity, negative = inhibition": "-7.01% (inactive)"},
      {"smiles": "COc1cc(/C=C2/C(=O)c3cccc([N+](=O)[O-])c3C2=O)c(Br)cc1O", "activity, negative = inhibition": "4.56% (inactive)"},
      {"smiles": "O=C(NC1(O)C(=O)c2ccccc2C1=O)c1ccccc1", "Potency": "6.31 µM (active)"},
      {"smiles": "COc1ccc(-c2cc(N)n(S(=O)(=O)c3c(F)c(F)c(F)c(F)c3F)n2)cc1OC", "Potency": "20 µM (active)"},
      {"smiles": "O=C(NNc1cc(Br)c(O)c(Br)c1)c1ccccc1", "Potency": "25.1 µM (active)"}
    ]}
  ]
}
